Measured values as given in paper PMC4336329 (PLoS ONE, 2015).
Among all 310,000 compounds or so, about 14,000 (4.5%) showed an effect of 50% or more. The effect is printed as a negative number. For the sample, strong results were picked, then their nearest neighbours and some compounds at random.

target: human ether-à-go-go-related gene (hERG) potassium channel (human, UniProt Q12809); test: primary screen, population patch clamp on CHO cells stably expressing hERG; higher = less effect of the substance
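Note: peak tail current of the secondary pulse compared with the same well before compound.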

Chain of human ether-à-go-go-related gene (hERG) potassium channel (Q12809 whole entry, looked up): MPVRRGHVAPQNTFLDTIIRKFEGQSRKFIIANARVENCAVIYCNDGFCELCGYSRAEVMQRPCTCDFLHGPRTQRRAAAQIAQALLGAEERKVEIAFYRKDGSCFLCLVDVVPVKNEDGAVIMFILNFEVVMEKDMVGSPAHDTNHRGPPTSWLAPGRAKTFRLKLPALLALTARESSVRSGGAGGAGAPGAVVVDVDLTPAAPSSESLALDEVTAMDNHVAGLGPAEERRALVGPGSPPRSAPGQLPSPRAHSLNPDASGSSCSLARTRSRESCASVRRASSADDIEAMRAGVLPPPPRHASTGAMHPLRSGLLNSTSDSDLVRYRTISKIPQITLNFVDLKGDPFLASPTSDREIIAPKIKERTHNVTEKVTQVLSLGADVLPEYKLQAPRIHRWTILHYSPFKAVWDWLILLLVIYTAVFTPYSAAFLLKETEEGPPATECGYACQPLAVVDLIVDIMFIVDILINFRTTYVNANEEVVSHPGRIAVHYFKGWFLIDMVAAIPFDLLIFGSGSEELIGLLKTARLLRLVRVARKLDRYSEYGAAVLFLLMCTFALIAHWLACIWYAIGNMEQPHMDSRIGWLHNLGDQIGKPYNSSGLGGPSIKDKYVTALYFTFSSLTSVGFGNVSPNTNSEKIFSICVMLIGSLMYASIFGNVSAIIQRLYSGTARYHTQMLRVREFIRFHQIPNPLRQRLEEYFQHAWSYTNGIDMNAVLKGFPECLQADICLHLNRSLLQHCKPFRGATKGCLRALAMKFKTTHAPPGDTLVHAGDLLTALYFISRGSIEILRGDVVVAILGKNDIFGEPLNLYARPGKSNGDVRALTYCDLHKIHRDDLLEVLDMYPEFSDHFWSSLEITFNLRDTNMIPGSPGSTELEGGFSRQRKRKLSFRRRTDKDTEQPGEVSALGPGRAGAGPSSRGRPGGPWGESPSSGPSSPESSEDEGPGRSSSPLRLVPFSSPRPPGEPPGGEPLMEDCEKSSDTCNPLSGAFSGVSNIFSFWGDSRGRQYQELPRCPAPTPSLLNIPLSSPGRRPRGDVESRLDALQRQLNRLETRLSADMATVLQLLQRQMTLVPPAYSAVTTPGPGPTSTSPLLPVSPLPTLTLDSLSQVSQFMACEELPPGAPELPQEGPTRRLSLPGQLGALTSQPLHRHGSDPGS

**Q.** With COc1ccc2c(c1)C(NS(=O)(=O)OCC(Cl)(Cl)Cl)CCC2 (stereo not drawn) as the molecule, how does the “hERG current change (%, negative = inhibition) at 10uM” value read?
**A.** -0.647%

**Q.** How did the “hERG current change (%, negative = inhibition) at 10uM” value turn out when Cc1ncc(CN2CCCC(CCC(=O)NCc3ccccc3F)C2)s1 (stereo not drawn) was run?
**A.** 17.8%

**Q.** Cc1ccccc1C(=O)Nc1ccccc1C(=O)NC1CC1 was tested. Which “hERG current change (%, negative = inhibition) at 10uM” value did it give?
**A.** 6.72%

**Q.** Which “hERG current change (%, negative = inhibition) at 10uM” value does the source give for Nc1nonc1C(=Nc1ccc(Br)cc1)NO here?
**A.** 8.76%

**Q.** For CC(C)NCC(O)COc1ccc(Br)cc1.Cl (stereo not drawn), which “hERG current change (%, negative = inhibition) at 10uM” value is on record?
**A.** -30.3%

**Q.** O=Cc1cc([N+](=O)[O-])ccc1N1CCN(Cc2ccc3c(c2)OCO3)CC1 was tested. Which “hERG current change (%, negative = inhibition) at 10uM” value did it give?
**A.** -67.5%

**Q.** With COc1ccc(S(=O)(=O)NCCc2cn3nc(C)c(C)nc3n2)cc1F as the molecule, how does the “hERG current change (%, negative = inhibition) at 10uM” value read?
**A.** 3.38%

**Q.** For CCC(C)n1c(=N)c(C#N)cc2c(=O)n3cc(C)ccc3nc21 (stereo not drawn), which “hERG current change (%, negative = inhibition) at 10uM” value is on record?
**A.** -70.9%

**Q.** With O=C(CN1CC[n+]2c(-c3ccccc3)csc21)c1ccc(Br)cc1.[Br-] as the molecule, how does the “hERG current change (%, negative = inhibition) at 10uM” value read?
**A.** -40.6%

**Q.** With COc1ccc(CNc2nc3ccccc3n2Cc2ccccc2)cc1OC as the molecule, how does the “hERG current change (%, negative = inhibition) at 10uM” value read?
**A.** -44.7%

**Q.** CCOC(=O)C(NCc1ccc2c(c1)OCO2)(NC(=O)CC)C(F)(F)F (stereo not drawn) was tested. Which “hERG current change (%, negative = inhibition) at 10uM” value did it give?
**A.** 14.3%

**Q.** For COc1ccc(C)cc1NC(=O)CSc1ccc(Cl)cc1, which “hERG current change (%, negative = inhibition) at 10uM” value is on record?
**A.** 11.1%

**Q.** With C/C=C/c1ccc(OCCCCN2CCN(CC)CC2)c(OC)c1.O=C(O)C(=O)O as the molecule, how does the “hERG current change (%, negative = inhibition) at 10uM” value read?
**A.** -29.5%

**Q.** Which “hERG current change (%, negative = inhibition) at 10uM” value does the source give for CCN(CC)CCN(C(=O)C1=COCCO1)c1nc2cc3c(cc2s1)OCO3.Cl here?
**A.** -72%

**Q.** Which “hERG current change (%, negative = inhibition) at 10uM” value does the source give for O=C(COC(=O)c1ccccc1)Nc1cc(S(=O)(=O)N2CCCCCC2)ccc1Cl here?
**A.** 7.5%

**Q.** For O=C(NCC(c1cccs1)N1CCOCC1)c1ccccc1NS(=O)(=O)c1ccc(Br)cc1 (stereo not drawn), which “hERG current change (%, negative = inhibition) at 10uM” value is on record?
**A.** -38.4%

**Q.** With Cc1noc(C)c1COc1ccc(C(=O)N2CCN(c3ccccn3)CC2)cc1 as the molecule, how does the “hERG current change (%, negative = inhibition) at 10uM” value read?
**A.** -31.8%

**Q.** How did the “hERG current change (%, negative = inhibition) at 10uM” value turn out when COc1ccc(CNC(=O)Cn2ncn3cccc3c2=O)cc1 was run?
**A.** 3.12%

**Q.** With Cc1ccccc1-c1nc(S(=O)(=O)c2ccc(Cl)cc2)c(NCCN2CCOCC2)o1 as the molecule, how does the “hERG current change (%, negative = inhibition) at 10uM” value read?
**A.** -20.2%

**Q.** For C=CCN1C(=O)c2ccc(C(=O)N(C)CC(=O)Nc3ccccc3Br)cc2C1=O, which “hERG current change (%, negative = inhibition) at 10uM” value is on record?
**A.** 4.17%

**Q.** O=c1cc(CN2CCN(Cc3ccccc3)CC2)c2cc3c(cc2o1)CCC3 was tested. Which “hERG current change (%, negative = inhibition) at 10uM” value did it give?
**A.** -51%

**Q.** With S=c1[nH]nc(-c2ccc3ccccc3n2)o1 as the molecule, how does the “hERG current change (%, negative = inhibition) at 10uM” value read?
**A.** 17.2%

**Q.** For CN1CCN(c2ccccc2NC(=O)c2ccc(OCc3ccccc3)cc2)CC1, which “hERG current change (%, negative = inhibition) at 10uM” value is on record?
**A.** -41.9%

**Q.** For Cc1nc2ccc(NC(=O)CS(=O)(=O)c3ccc(F)cc3)cc2s1, which “hERG current change (%, negative = inhibition) at 10uM” value is on record?
**A.** -7.44%

**Q.** Which “hERG current change (%, negative = inhibition) at 10uM” value does the source give for COc1ccc(NC(=S)N(CCN(C)C)C(C)c2ccncc2)cc1Cl (stereo not drawn) here?
**A.** -59.9%

**Q.** With CCCCNC(=O)C1CCN(Cc2ccc(OCc3ccccc3)cc2)CC1.O=C(O)C(=O)O as the molecule, how does the “hERG current change (%, negative = inhibition) at 10uM” value read?
**A.** -71.7%

**Q.** Which “hERG current change (%, negative = inhibition) at 10uM” value does the source give for CCN(CC)c1ncnc2sc(C(=O)N3CCN(c4ccc(OC)cc4)CC3)c(C)c12 here?
**A.** -41.5%

**Q.** With CCOc1cc(/C=N/NC(=O)Cc2ccc(C(F)(F)F)cc2[N+](=O)[O-])c(Br)cc1OC as the molecule, how does the “hERG current change (%, negative = inhibition) at 10uM” value read?
**A.** 8.3%

**Q.** For CC1CCCN(Cc2c(O)ccc3c(=O)c(-c4nc5ccccc5s4)c(N)oc23)C1 (stereo not drawn), which “hERG current change (%, negative = inhibition) at 10uM” value is on record?
**A.** -0.886%

**Q.** For COc1ccc(C)cc1NC(=O)COC(=O)c1ccc2ccccc2n1, which “hERG current change (%, negative = inhibition) at 10uM” value is on record?
**A.** 3.24%

**Q.** With O=C(Nc1ccccc1-c1ccccc1)NC1CC2CCCC(C1)N2CCc1ccccc1 (stereo not drawn) as the molecule, how does the “hERG current change (%, negative = inhibition) at 10uM” value read?
**A.** -53.3%

**Q.** With COc1ccc(N=C2NC(=O)CS2)c([N+](=O)[O-])c1 as the molecule, how does the “hERG current change (%, negative = inhibition) at 10uM” value read?
**A.** 11.4%

**Q.** With Cc1ccc2nc(N3CC(C)OC(C)C3)nc(-c3ccccc3)c2c1 (stereo not drawn) as the molecule, how does the “hERG current change (%, negative = inhibition) at 10uM” value read?
**A.** 5.88%

**Q.** O=C(NC(=S)NCCN1CCOCC1)c1ccc(F)cc1 was tested. Which “hERG current change (%, negative = inhibition) at 10uM” value did it give?
**A.** -4.01%

**Q.** For CCc1ccc(NC(=O)CSc2nc(=O)n(CCCN3CCOCC3)c3c2CCC3)cc1, which “hERG current change (%, negative = inhibition) at 10uM” value is on record?
**A.** -40%

**Q.** How did the “hERG current change (%, negative = inhibition) at 10uM” value turn out when CCOc1ccccc1NC(=O)COC(=O)c1ccccc1SCC(=O)N1CCCC1 was run?
**A.** 1.65%

**Q.** COc1ccc(C(=O)N[C@H]2CCCCNC2=O)cc1OC1CCN(C(C)C)CC1 was tested. Which “hERG current change (%, negative = inhibition) at 10uM” value did it give?
**A.** 15.3%

**Q.** Cc1ccc(S(=O)(=O)N2CCCCC2)cc1NC(=O)CSc1nncn1-c1ccccc1 was tested. Which “hERG current change (%, negative = inhibition) at 10uM” value did it give?
**A.** -35.2%

**Q.** For CC1CCN(CCOc2cccc(Br)c2)CC1.O=C(O)C(=O)O, which “hERG current change (%, negative = inhibition) at 10uM” value is on record?
**A.** -20.3%

**Q.** Cc1cc(C)n(-c2nc(SCCN(C)C)c3c4c(sc3n2)COC(C)(C)C4)n1 was tested. Which “hERG current change (%, negative = inhibition) at 10uM” value did it give?
**A.** -59.1%

**Q.** C=C(C)Cn1c(=O)c2c(nc3n2CCCN3Cc2ccccc2)n(C)c1=O was tested. Which “hERG current change (%, negative = inhibition) at 10uM” value did it give?
**A.** -17.9%

**Q.** For CCN(CC(=O)NCc1ccc(Cl)cc1)C(=O)NCc1ccc(Cl)cc1, which “hERG current change (%, negative = inhibition) at 10uM” value is on record?
**A.** -48.4%
